# Assay outcomes from PubChem.
# hcDAF12 agonist: activators of H. contortus DAF-12 nuclear receptor. HEK293 hcDAF-12 lit1-tk-luc reporter, luminescence; 0% DMSO, 100% Δ7-dafachronic acid. activation, % at 6.8 µM. 1.4% of 370,000 active;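 active = activation above the mean of all tested compounds plus 3 SD, cut at about 5.5% in these data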;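 note: 100% = response to 3 µM Δ7-dafachronic acid high control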
# DAX1 inh-1: inhibitors of DAX1 repression of SF-1 activated StAR promoter. HEK293T StAR-luciferase reporter, SF-1/DAX-1 repression relief. inhibition, % at 6.8 µM. 1.1% of 370,000 active;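 active = inhibition above the mean over all tested compounds plus 3 SD, cut at about 3.6% in these data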;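 note: 0% = DAX-1 cells with DMSO and 100% = cells lacking DAX-1 with DMSO; higher inhibition means more luminescence from relief of DAX-1 repression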
# ssDAF-12 act: activators of S. stercoralis DAF-12 nuclear receptor | HEK293 ssDAF-12/GRIP1 lit1-tk-luc reporter, luminescence; % of 3 µM dafachronic acid response | activation, % at 6.8 µM | 1% of 370,000 active;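 active = activation above the mean over all tested compounds plus 3 SD, cut at about 0.9% in these data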;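 note: 0% = DMSO-only wells and 100% = 3 µM delta7-dafachronic acid wells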
# DAX1 inh-2: NR0B1 (DAX1) inhibition. AID 504766. 0.99% of 340,000 active. inhibition, % at 6.75 µM. HEK293 Gal4-DAX1 luciferase reporter, luminescence;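 active = inhibition above the mean over all tested compounds plus 3 SD, cut at about 4.2% in these data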;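 note: 0% = DAX1-transfected cells with DMSO and 100% = empty-vector control cells with DMSO; inhibition shows as a rise in luminescence from relieved DAX1 repression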
# Target sequence (P51843 207-470 limits assumed): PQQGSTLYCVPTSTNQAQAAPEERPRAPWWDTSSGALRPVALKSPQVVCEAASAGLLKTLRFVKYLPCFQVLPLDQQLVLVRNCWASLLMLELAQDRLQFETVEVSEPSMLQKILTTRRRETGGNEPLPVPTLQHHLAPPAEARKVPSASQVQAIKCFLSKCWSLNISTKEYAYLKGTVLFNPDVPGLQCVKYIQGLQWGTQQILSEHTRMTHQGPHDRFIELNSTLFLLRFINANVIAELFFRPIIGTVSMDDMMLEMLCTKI
# hgDAF12 agonist: activates the H. glycines DAF-12 receptor ligand-binding domain. HEK293 GAL4-hgDAF12 UAS-luciferase reporter, agonist luminescence; normalized to butyrate control. activation, % at 6.8 µM. 1.8% of 370,000 active. AID 687014;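 active = activation above a cutoff set at the mean of all screened compounds plus 3 SD, cut at about 10% in these data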;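 note: 0% = DMSO wells and 100% = sodium butyrate wells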
# Numbers without * were called inactive; x = not tested or not shown. Most compounds without a hit are left out; they make up all but 4.1% or so of the library.
SMILES,hcDAF12 agonist,DAX1 inh-1,ssDAF-12 act,DAX1 inh-2,hgDAF12 agonist
Nc1ccc(C(=O)OCc2nc3ccccc3s2)cc1,0,0,-1,0,3
C=CCn1cnc2c(sc3nc(C)cc(C)c32)c1=O,0,0,-1,1,3
Cn1cc(S(=O)(=O)N2CCCC2)cc1C(=O)NCc1ccccc1Cl,1,-1,-1,1,0
Clc1ccc(SCc2cn3ccsc3n2)cc1,1,1,-1,2,11*
CN1CCN(c2nc(-c3ccccc3O)nc3ccccc23)CC1,6.5*,0,0,1,4
COc1ccc(OCC(=O)N/N=C(\C)c2cccs2)cc1,-1,0,-1,1,1
COc1ccc(CC(=O)c2ccc(O)cc2O)cc1,1,3,0,5.8*,7
Clc1ccc(-c2cn(-c3nc4ccccc4s3)nn2)cc1,5.7*,1,0,x,2
C/C(=N\Nc1ccc(Cl)c(C(=O)O)c1)c1cccs1,1,3,0,3,5
O=C(Nc1ccc(CN2CCOCC2)cc1)c1ccc(Cl)cc1Cl,-4,-1,-2,-1,-2
Cc1ccc(-c2cc(N)n(-c3ccc(C)cc3)n2)cc1,2,2,0,2,6
CC(=O)Nc1ccc(S(=O)(=O)NCC(=O)OCC(=O)N2CCc3ccccc32)cc1,5,1,0.9*,0,-1
O=C(COC(=O)/C=C/c1ccccc1)Nc1ccc(Cl)cn1,1,-1,-1,2,1
O=S(=O)(NCC1NCCc2ccccc21)c1ccccc1 (configuration not stated),1,0,-1,8.3*,-2
Cc1ccccc1C(=O)N/N=C1\SCC(=O)N1Cc1ccco1,-3,0,-1,1,0
Cc1ccc(NC2Sc3ccccc3NC2=O)cc1 (configuration not stated),5,4,1.0*,1,15*
Cc1cc(/C=C(\C#N)C(=O)NCc2cccs2)c(C)n1-c1ccccc1F,4,1,1.1*,3,7
CCCC/C(=N\NC(=O)c1ccc(Br)o1)c1ccccc1,1,2,0,2,8
Cc1ccc(NC(=O)C/C(N)=N/OC(=O)Nc2ccc(C)c(Cl)c2)cc1,1,2,-1,0,8
O=C(CCNc1ccccc1)c1ccc2c(c1)OCO2,4,3,1,4.8*,11*
O=C(NCc1ccco1)c1cccc(NS(=O)(=O)c2ccccc2F)c1,-1,0,0,0,2
COc1ccc(OC)c2c1sc(=NC(=O)c1ccco1)n2C,4,0,-1,1,3
COCc1nnc(NC(C)=O)s1,2,0,-1,5.5*,2
O=C1NC(=O)C2(CCCCCC2)N1,-1,1,0,0,0
COc1cccc(NC(=O)c2ccccc2Br)c1,1,1,-1,2,11*
SMILES,hcDAF12 agonist,DAX1 inh-1,ssDAF-12 act,DAX1 inh-2,hgDAF12 agonist
Cn1c(/N=C/c2cc(Cl)ccc2O)nc2ccccc21,6.5*,1,1.6*,x,4
Cc1ccc(/C=C2\CCC(C3CCCC3)C2=O)cc1 (configuration not stated),-2,0,0.9*,4.5*,8
c1ccc2[nH]c(-c3cscn3)nc2c1,1,2,0,-1,12*
Cc1ccc(NC(=O)c2cc(=O)[nH]c3ccccc23)cc1,1,0,-1,0,0
Cc1ccc(NC(=O)c2ccc(C(=O)c3ccccc3)cc2)nc1,-1,3.9*,-1,1,5
COC(=O)[C@]1(C)N[C@H](CN(C)S(=O)(=O)c2ccc(-c3ccccc3)cc2)[C@@H]2C(=O)N(C)C(=O)[C@@H]21,-2,-2,-1,-1,-2
COc1cc(Br)cc(C(c2c(C)n(C)n(-c3ccccc3)c2=O)c2c(C)n(C)n(-c3ccccc3)c2=O)c1O,-1,0,0,x,0
O=C(c1ccc2oc(CCCc3ccccc3)nc2c1)N1CCCCC1CO (configuration not stated),1,3.8*,0,1,8
O=C(COC(=O)/C=C/c1ccc(F)cc1)Nc1ccccc1-c1ccccc1,4,0,-1,0,0
CC(C)N(CCO)C(=O)CCc1nnc(CCCc2ccccc2)o1,1,0,-1,3,2
O=C(N/N=C/C1CC2CCC1C2)c1c[nH]c2ccccc12 (configuration not stated),5.7*,1,1,0,6
CCOc1ccc(-n2c(=O)[nH]c3sc4c(c3c2=O)CCCC4)cc1,0,0,-1,7.8*,1
C(=Cc1cnnc2ccccc12)c1ccccc1,3,2,1,2,13*
O=C(OCC#CCSc1nnc(-c2cccc3ccccc23)o1)C1CCC1,-4,x,-1,x,1
CC(=O)NNC(=O)c1csc(-c2csc(C)n2)n1,-2,0,-1,7.3*,0
C=CCn1c(=O)c(C(=O)Nc2ccccc2C)c(O)c2ccccc21,5,1,1,0,4
Cc1ccc(CNC(=O)c2cccc(OCc3c(C)noc3C)c2)cc1,-2,-1,-1,6.8*,2
O=C(C(=O)N1CCN(S(=O)(=O)c2cccc3ccccc23)CC1)c1cccc(C(F)(F)F)c1,-1,-2,1,x,0
COc1ccc(-c2cc(C(=O)NC(C)C)no2)cc1,4,2,-1,1,10*
N#Cc1cccnc1Nc1ccc(Cl)cc1,3,0,0,-2,0
COc1ccc(Oc2c(Cl)cnn(C3c4ccccc4-c4ccccc43)c2=O)cc1,-1,-2,-1,x,-1
COCC1CCN(C(=O)c2cc(COc3cc(C)c(Cl)c(C)c3)on2)C1 (configuration not stated),6.3*,1,0,0,9
COCCNC(=S)N1CCN(c2nc(-c3cccc(OC)c3)cs2)CC1,-1,-1,-2,4.3*,0
COCCCNc1nc2c(-c3ccc(Cl)cc3)nnn2c2ccccc12,3,1,-1,0,-1
CNC(=O)CN(c1ccc(F)cc1)S(=O)(=O)c1cc(C)ccc1OC,1,-1,-1,4.3*,0
